“And” between values parts separate entries of the source, which are not always exact repeats. Equal entries are not always repeated. Among all 5,500 compounds or so, about 2,000 (36%) were called active. Roughly 18% stayed inconclusive and do not appear here. Cut-off read from the data, not from the text of the source: active = normalized growth mostly below about 0.91 (no sharp cut-off); inconclusive = no clear call, values can overlap the other calls; inactive = mostly above about 0.92. The list shows a part of the results.
Assay: chemical genetic growth profiling, strain panel (AID 1159580);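 note: tested at 20 µM; growth read once vehicle control cultures reached saturation at 30 °C; 1 = growth at the plate median or of vehicle wells; lower values mean less growth of the strain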
Settings: growth OD

Measured: normalized growth

CCCN(CCC)C(=O)C(CCC(=O)O)NC(=O)c1ccccc1 (stereo unspecified)
inactive: S. cerevisiae deletion strains, locus YJR075W, strain HOC1, stronger effect = lower value 0.988 | S. cerevisiae deletion strains, locus YKL009W, strain mrt4, stronger effect = lower value 1.02 | S. cerevisiae deletion strains, locus YKL068W, stronger effect = lower value 0.975 | S. cerevisiae deletion strains, locus YKL085W, strain MDH1 (second series), stronger effect = lower value 0.987 | S. cerevisiae deletion strains, locus YKL085W, strain MDH1, stronger effect = lower value 0.987 | S. cerevisiae deletion strains, locus YKL160W, strain elf1, stronger effect = lower value 1.01 | S. cerevisiae deletion strains, locus YKL190W, strain CNB1, stronger effect = lower value 0.988 | S. cerevisiae deletion strains, locus YKR001C, strain vps1, stronger effect = lower value 0.995 | S. cerevisiae deletion strains, locus YKR026C, strain gcn3, stronger effect = lower value 0.974 | S. cerevisiae deletion strains, locus YKR091W, strain srl3, stronger effect = lower value 0.985 | S. cerevisiae deletion strains, locus YLL001W, strain dnm1, stronger effect = lower value 0.973 | S. cerevisiae deletion strains, locus YLL026W, stronger effect = lower value 0.993 | S. cerevisiae deletion strains, locus YLL041C, strain sdh2, stronger effect = lower value 0.982 | S. cerevisiae deletion strains, locus YLR027C, strain aat2, stronger effect = lower value 0.982 | S. cerevisiae deletion strains, locus YLR039C, strain RIC1, stronger effect = lower value 0.987 | S. cerevisiae deletion strains, locus YLR058C, strain SHM2, stronger effect = lower value 0.997 | S. cerevisiae deletion strains, locus YLR102C, strain apc9, stronger effect = lower value 0.986 | S. cerevisiae deletion strains, locus YLR113W, strain HOG1, stronger effect = lower value 0.96 | S. cerevisiae deletion strains, locus YLR221C, strain rsa3, stronger effect = lower value 0.988 | S. cerevisiae deletion strains, locus YLR258W, strain gsy2, stronger effect = lower value 0.973 | S. cerevisiae deletion strains, locus YLR262C, strain YPT6 (second series), stronger effect = lower value 0.968 | S. cerevisiae deletion strains, locus YLR262C, strain YPT6, stronger effect = lower value 0.998 | S. cerevisiae deletion strains, locus YLR268W, strain sec22, stronger effect = lower value 0.955 | S. cerevisiae deletion strains, locus YLR320W, strain mms22, stronger effect = lower value 0.987 | S. cerevisiae deletion strains, locus YLR330W, strain CHS5, stronger effect = lower value 0.995 | S. cerevisiae deletion strains, locus YLR342W, strain FKS1 (second series), stronger effect = lower value 1.08 | S. cerevisiae deletion strains, locus YLR342W, strain FKS1, stronger effect = lower value 0.989 | S. cerevisiae deletion strains, locus YLR357W, strain rsc2, stronger effect = lower value 0.964 | S. cerevisiae deletion strains, locus YLR370C, strain arc18, stronger effect = lower value 0.984 | S. cerevisiae deletion strains, locus YLR371W, strain rom2, stronger effect = lower value 0.986 | S. cerevisiae deletion strains, locus YLR384C, strain iki3, stronger effect = lower value 0.982 | S. cerevisiae deletion strains, locus YLR418C, strain cdc73, stronger effect = lower value 1 | S. cerevisiae deletion strains, locus YML016C, strain PPZ1, stronger effect = lower value 1.01 | S. cerevisiae deletion strains, locus YML032C, strain rad52, stronger effect = lower value 0.982 | S. cerevisiae deletion strains, locus YML120C, strain ndi1, stronger effect = lower value 0.988 | S. cerevisiae deletion strains, locus YML124C, strain tub3, stronger effect = lower value 0.988 | S. cerevisiae deletion strains, locus YMR058W, strain fet3, stronger effect = lower value 0.983 | S. cerevisiae deletion strains, locus YMR078C, strain ctf18, stronger effect = lower value 0.985 | S. cerevisiae deletion strains, locus YMR125W, strain sto1, stronger effect = lower value 0.975 | S. cerevisiae deletion strains, locus YMR129W, stronger effect = lower value 1 | S. cerevisiae deletion strains, locus YMR205C, strain PFK2, stronger effect = lower value 0.992 | S. cerevisiae deletion strains, locus YMR223W, strain ubp8, stronger effect = lower value 1.02 | S. cerevisiae deletion strains, locus YMR231W, strain pep5, stronger effect = lower value 0.976 | S. cerevisiae deletion strains, locus YMR263W, strain SAP30, stronger effect = lower value 0.99 and 1.01 | S. cerevisiae deletion strains, locus YMR307W, strain GAS1, stronger effect = lower value 1.06 and 0.989 | S. cerevisiae deletion strains, locus YNL067W, strain RPL9B, stronger effect = lower value 0.982 | S. cerevisiae deletion strains, locus YNL071W, strain lat1, stronger effect = lower value 1 | S. cerevisiae deletion strains, locus YNL128W, strain TEP1, stronger effect = lower value 0.983 | S. cerevisiae deletion strains, locus YNL153C, strain GIM3, stronger effect = lower value 1 and 1.01 | S. cerevisiae deletion strains, locus YNL175C, strain NOP13, stronger effect = lower value 1.01 | S. cerevisiae deletion strains, locus YNL183C, strain NPR1, stronger effect = lower value 0.933 | S. cerevisiae deletion strains, locus YNL197C, strain WHI3, stronger effect = lower value 1.08 | S. cerevisiae deletion strains, locus YNL209W, strain ssb2, stronger effect = lower value 0.979 | S. cerevisiae deletion strains, locus YNL224C, strain SQS1, stronger effect = lower value 1 | S. cerevisiae deletion strains, locus YNL233W, strain BNI4, stronger effect = lower value 0.989 | S. cerevisiae deletion strains, locus YNL248C, strain rpa49, stronger effect = lower value 0.948 | S. cerevisiae deletion strains, locus YNL250W, strain rad50, stronger effect = lower value 0.982 | S. cerevisiae deletion strains, locus YNL271C, strain bni1, stronger effect = lower value 0.988 | S. cerevisiae deletion strains, locus YNL298W, strain CLA4, stronger effect = lower value 0.998 | S. cerevisiae deletion strains, locus YNL307C, strain MCK1, stronger effect = lower value 0.996 | S. cerevisiae deletion strains, locus YNL322C, strain KRE1 (second series), stronger effect = lower value 0.99 | S. cerevisiae deletion strains, locus YNL322C, strain KRE1, stronger effect = lower value 0.982 and 1.01 | S. cerevisiae deletion strains, locus YNR049C, strain mso1, stronger effect = lower value 0.968 | S. cerevisiae deletion strains, locus YNR052C, strain pop2, stronger effect = lower value 0.991 | S. cerevisiae deletion strains, locus YOL006C, strain TOP1, stronger effect = lower value 0.957 | S. cerevisiae deletion strains, locus YOL012C, strain htz1 1.01 | S. cerevisiae deletion strains, locus YOL147C, strain pex11, stronger effect = lower value 0.995 | S. cerevisiae deletion strains, locus YOR001W, strain rrp6, stronger effect = lower value 0.984 | S. cerevisiae deletion strains, locus YOR061W, strain CKA2, stronger effect = lower value 1.01 | S. cerevisiae deletion strains, locus YOR069W, strain VPS5, stronger effect = lower value 0.997 | S. cerevisiae deletion strains, locus YOR070C, strain gyp1, stronger effect = lower value 0.99 | S. cerevisiae deletion strains, locus YOR080W, strain dia2, stronger effect = lower value 0.969 | S. cerevisiae deletion strains, locus YOR083W, strain WHI5 (second series), stronger effect = lower value 1.01 | S. cerevisiae deletion strains, locus YOR083W, strain WHI5, stronger effect = lower value 0.98 | S. cerevisiae deletion strains, locus YOR106W, strain vam3, stronger effect = lower value 0.975 | S. cerevisiae deletion strains, locus YOR136W, strain idh2, stronger effect = lower value 0.989 | S. cerevisiae deletion strains, locus YOR144C, strain elg1, stronger effect = lower value 0.977 | S. cerevisiae deletion strains, locus YOR184W, strain ser1, stronger effect = lower value 0.993 | S. cerevisiae deletion strains, locus YOR231W, strain MKK1, stronger effect = lower value 0.978 | S. cerevisiae deletion strains, locus YOR265W, strain rbl2, stronger effect = lower value 0.987 | S. cerevisiae deletion strains, locus YOR270C, strain vph1, stronger effect = lower value 0.919 | S. cerevisiae deletion strains, locus YOR290C, strain snf2, stronger effect = lower value 0.988 | S. cerevisiae deletion strains, locus YOR316C, strain cot1, stronger effect = lower value 0.977 | S. cerevisiae deletion strains, locus YPL051W, strain arl3, stronger effect = lower value 0.987 | S. cerevisiae deletion strains, locus YPL055C, strain LGE1, stronger effect = lower value 0.99 and 1.01 | S. cerevisiae deletion strains, locus YPL078C, strain atp4, stronger effect = lower value 0.992 | S. cerevisiae deletion strains, locus YPL106C, strain sse1, stronger effect = lower value 0.955 | S. cerevisiae deletion strains, locus YPL240C, strain hsp82, stronger effect = lower value 0.986 | S. cerevisiae deletion strains, locus YPL241C, strain CIN2, stronger effect = lower value 1 | S. cerevisiae deletion strains, locus YPL256C, strain CLN2, stronger effect = lower value 0.965 | S. cerevisiae deletion strains, locus YPR119W, strain clb2, stronger effect = lower value 0.989 | S. cerevisiae deletion strains, locus YPR141C, strain kar3, stronger effect = lower value 0.984 | S. cerevisiae deletion strains, locus YPR163C, strain tif3, stronger effect = lower value 0.977 | S. cerevisiae deletion strains, locus YPR167C, strain met16, stronger effect = lower value 0.983 | S. cerevisiae deletion strains, strain wtn01, stronger effect = lower value 0.987 | S. cerevisiae strains, strain wild type, stronger effect = lower value 1

— PubChem BioAssay AID1159580 (chemical genetic matrix, 2015)
